# Results as given in PubChem BioAssay (EPA / NIEHS).
# Records with an inconclusive call do not appear. Active and inactive are the calls of the source. Rule for the calls: active = hit-call score of the fitted dose curve at least 0.9, where 1 is the maximum; inconclusive = response in the unintended direction; inactive = score below 0.9.
# Read-out: Cytochrome P450 2C9 (Homo sapiens) (UniProt P11712)
# Experiment: CLD_CYP2C9_24hr: CellzDirect (CLD) Gene Expression Assay for xenobiotic metabolism (CYP2C9) at 24 hours (AID 2283688)
# Description: CLD_24hr is a cell-based, multiplexed-readout assay that uses hepatocyte, a human liver primary cell, with measurements taken at 24 hours after chemical dosing in a 96-well plate.CLD_CYP2C9_24hr is one of 16 assay component(s) measured or calculated from the CLD_24hr assay. It is designed to make measurements of mRNA induction, a form of inducible reporter, as detected with chemiluminescence signals by Quantitative Nuclease Protection Assay (qNPA) technology.Data from the assay component CLD_CYP2C9_24hr was analyzed at the endpoint, CLD_CYP2C9_24hr, in the positive analysis fitting direction relative to DMSO as the negative control and baseline of activity. Using a type of inducible reporter, gain-of-signal activity can be used to understand changes in the reporter gene as they relate to the gene CYP2C9. Furthermore, this assay endpoint can be referred to as a primary readout. To generalize the intended target to other relatable targets, this assay endpoint is annotated to the cyp intended target family, where subfamily is xenobiotic metabolism.
# Human hepatocyte cultures were treated daily for two consecutive days with fresh dosing solutions containing appropriate concentrations of the 320 ToxCast chemicals (chemical identities were blinded to CellzDirect and other ToxCast collaborators), vehicle control (0.2% DMSO), and positive control inducers as summarized in Table 1. Due to the large number of treatment groups and chemicals examined, the ToxCast chemicals were divided into two groups (spanning two independent cultures of hepatocytes from separate donor preparations (Hu778: ToxCast plates 1 and 2; Hu776: ToxCast plates 3 and 4). Each preparation of human hepatocyte cultures was treated with respective vehicle control, medium only control, set of six positive controls/reference chemicals for the five hepatic receptor pathways, and a subset of eight of the ToxCast chemicals (indoxacarb, pyrithiobac-sodium, norflurazon, cyhalofop-butyl, methomyl, thiram, acetochlor, and propiconazole). These replicate data, coupled with internal replicates designed within the blinded ToxCast chemical library, provided additional data to evaluate interindividual differences between hepatocyte preparations and their potential impact on chemical profiles.Cell morphology and integrity were evaluated using phase-contrast microscopy as an indicator of hepatocyte cell health (Tyson & Green, 1987). Cultures for each treatment group (i.e., media, vehicle [0.2% DMSO], positive control inducers [multiple concentrations], and the ToxCast chemicals [multiple concentrations]) were observed and cell morphology was assessed relative to vehicle control cultures at each harvest time point (0, 6, 24, or 48 h). […] Images were evaluated at the conclusion of the study to assess changes in cell integrity and account for the effects of chemical exposure on uncharacteristic changes in concentration-dependent gene expression profiles. The results from these determinations of apparent cytotoxicity were annotated (yes/no) alongside the corresponding qNPA data for reference.At the conclusion of each treatment period, hepatocyte cultures (96-well) were washed with 1 volume of HBSS, lysed by addition of 25 ul ArrayPlate lysis buffer (HTG, Tucson, AZ), and 70 ul/well of Denaturation Oil, denatured by incubation at 95C for 10 min, and frozen at approximately -70C until analysis by nuclease protection assay (qNPA) (Roberts et al., 2007). For qNPA analysis, cell lysates were thawed at 50C for approximately 30 min, qNPA probes were added, and samples were incubated at 95C for 10 min to begin the detection process by denaturing the target RNA, dissociating the duplexes and secondary structure hybridization. At the conclusion of the hybridization period, S1 nuclease reagent was added to each sample to digest all nonprotected nucleotides at 50C for 60-90 min. […]
row,Structure (SMILES),outcome
1,COc1c(Cl)ccc(Cl)c1C(=O)O,inactive
2,CCCCOCCOCCOCc1cc2c(cc1CCC)OCO2,inactive
3,O=C(Nc1ccc([N+](=O)[O-])cc1Cl)c1cc(Cl)ccc1O,inactive
4,CCC(O)=C1C(=O)CC(C(=O)O)CC1=O (stereo not drawn),inactive
5,CCCN(CCC)C(=O)SCC,inactive
6,CCOC(=O)NCCOc1ccc(Oc2ccccc2)cc1,inactive
7,CC1(C)C(C=C(Cl)Cl)C1C(=O)OCc1cccc(Oc2ccccc2)c1 (stereo not drawn),inactive
8,c1ccc(Nc2ccccc2)cc1,inactive
9,COCCO,inactive
10,COC(=O)c1cccc(C)c1S(=O)(=O)NC(=O)Nc1nc(OCC(F)(F)F)nc(N(C)C)n1,inactive
11,CCCCC(CC)COC(=O)c1ccccc1C(=O)O (stereo not drawn),inactive
12,CCOC(=O)[C@H](C)Oc1ccc(Oc2nc3ccc(Cl)cc3o2)cc1,inactive
13,CCCOC(=O)c1ccc(C(=O)OCCC)nc1,inactive
14,CCNc1nc(N)nc(Cl)n1,inactive
15,CCCCOC(=O)C(C)Oc1ccc(Oc2ccc(C(F)(F)F)cn2)cc1 (stereo not drawn),inactive
16,CCCCCCC(C)OC(=O)COc1nc(F)c(Cl)c(N)c1Cl (stereo not drawn),inactive
17,CC(C)(c1ccc(O)cc1)c1ccc(O)cc1,inactive
18,CCCCCOC(=O)COc1cc(N2C(=O)C3=C(CCCC3)C2=O)c(F)cc1Cl,inactive
